Holding throughout (assay): NCI-60 one-dose screen, 48 h (100 = growth as untreated, 0 = no growth, -100 = all killed)
Holding throughout (details): 10 µM unless noted

For assay [1], the system named is NCI-H23 lung.
For assay [2], the system named is NCI-H226 lung.
The test system of assay [3] is NCI-H322M lung.
In assay [4] the test system is HOP-62 NSCLC.
Assay [5] has as its system NCI-H460 lung.
The subject of assay [6] is HOP-92 NSCLC.
Assay [7] relates to NCI-H522 lung.
Assay [8] deals with A549/ATCC NSCLC.
For assay [9], the system named is 786-0 renal.
The test system of assay [10] is COLO 205 colon.
Assay [11] relates to DU-145 prostate.
Assay [12] deals with K-562 leukemia.
For assay [13], the system named is MALME-3M melanoma.
Assay [14] relates to MDA-MB-231 breast.
Assay [15] has as its system RXF 393 renal.
Assay [16] deals with SF-268 CNS.
Assay [17] has as its system SF-295 CNS.
The test system of assay [18] is SF-539 CNS.
The test system of assay [19] is UACC-257 melanoma.
Assay [20] concerns M14 melanoma.

Structures are written as SMILES. This is part of a sample that, as a whole, favours compounds with a hit. Of some 83,000 tested, about 20% had one in any assay.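 Single-dose data. Exposure time 48 hours. Values below 10 considered active.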 Values without a mark were called inactive. Activity calls are given as the source filed them.

`O[C@@H]1CCO[C@H](c2ccc3ccccc3c2)C1`: the growth in assay [1] is 95.3%; in assay [2], 96.8%; in assay [3], 104%; in assay [4] it was 99.5%; in assay [5], 107%; in assay [6] it was 93.1%. For the same molecule, the growth in [7] was 87.9%; in assay [8], 96.7%; in [9], 98.7%; in [10] it was 106%; in assay [11] it was 102%; in assay [12], 98.3%. Also, the growth in assay [13] was 96.7%; in [14] it was 104%; in assay [15], 97%; in [16] it was 96.2%; in assay [17], 102%; in assay [18], 98.9%. Moreover, the values for the growth in assay [19] and in assay [20] were 98.5% and 101%, respectively.
For the molecule `c1ccc2nc(Cn3cc[n+](Cc4ccc5ccccc5n4)c3)ccc2c1`, the growth in assay [1] is 48.7%; in assay [2], 70.8%; in [3], 95.3%; in assay [4] it was 82.5%; in [5], 77.7%; in [6] it was 34.3%. In addition, the growth in assay [7] is 34.5%; in assay [8] it was 77.5%; in assay [9] it was 101%; in [10], 25.6%; in assay [11], 88.7%; in [12], 41.1%. Moreover, the growth in assay [13] is 50.2%; in assay [14] it was 77.9%; in assay [15], 86.6%; in assay [16], 67.1%; in assay [17], 91.5%; in [18], 58.8%. The growth was 21.9% in [19] and 69% in [20].
For the molecule `C=C1C(=O)O[C@H]2[C@H]1CC/C(COC(=O)n1ccnc1C)=C\CC[C@@]1(C)O[C@@H]21`, the growth was 98.7% in [1]; 91.2% in [2]; 98.3% in [3]; 99.4% in assay [4]; 105% in assay [5]; 106% in [6]. Moreover, the growth in assay [7] is 66.3%; in assay [8] it was 89.3%; in [9], 95.7%; in [10] it was 89.8%; in assay [11], 93.2%; in assay [12], 95.4%. Besides, the growth in assay [13] is 92.6%; in assay [14], 106%; in [15] it was 96.2%; in assay [16], 101%; in [17], 104%; in assay [18] it was 101%. Also, the growth in [19] was 75.1%; in assay [20] it was 91%.
On to `NN=C(c1ccc(Cl)cc1)c1ccc(Cl)cc1`, for which the growth was 94.3% in [1]; 108% in assay [2]; 123% in assay [3]; 108% in assay [4]; 111% in [5]; 97% in assay [6]. Also, the growth in [7] was 106%; in assay [8], 82.2%; in assay [9] it was 104%; in [10], 110%; in assay [11], 116%; in assay [12], 105%. Further, the growth was 121% in [13]; 106% in assay [14]; 109% in assay [15]; 96.6% in assay [16]; 91.1% in assay [17]; 104% in assay [18]. For the same molecule, the growth was 94.5% in assay [19] and 106% in assay [20].
For `C=C1c2c(Cl)ccc(O)c2C(O)=C2C(=O)[C@]3(O)C(O)=C(C(N)=O)C(=O)[C@@H](N(C)C)[C@@H]3[C@@H](O)[C@H]12`, the growth is 8.01% (active) in assay [1]; 42.7% in assay [2]; -2.1% (active) in assay [3]; 9.39% (active) in assay [4]; 4.63% (active) in assay [5]; -37.3% (active) in [6]. In addition, the growth in assay [7] is 11.6%; in assay [8], 9.74% (active); in [9], 8.22% (active); in assay [10], 22.5%; in [11], 21.9%; in assay [12] it was 3.66% (active). Also, the growth in assay [13] was -15% (active); in [14], 11%; in assay [15] it was 12.4%; in assay [16] it was 11.8%; in assay [17], -4.14% (active); in assay [18], 5.14% (active). The growth in assay [19] was -4.26% (active); in [20], 9.22% (active).
Turning to `CNCCCOc1c(Br)cc(CCNC(=O)/C(Cc2ccc(OC)c(Br)c2)=N/O)cc1Br`, the growth in assay [1] is 62.7%; in assay [2], 77.3%; in assay [3], 70.3%; in assay [4] it was 67.5%; in assay [5] it was 15.8%; in [6] it was 40.9%. Moreover, the growth in assay [7] was 29.3%; in assay [8], 49.7%; in [9], 40.6%; in assay [10] it was -58.6% (active); in assay [11], 61.2%; in assay [12] it was -21.6% (active). In addition, the growth in assay [13] was 1.79% (active); in assay [14], 26.8%; in assay [15], 45.3%; in assay [16], 53%; in assay [17], 19.8%; in assay [18], 32.1%. For the same molecule, the growth in assay [19] is 4.02% (active); in assay [20] it was -55.9% (active).
For the molecule `O=S(=O)(CCN1CCOCC1)Nc1cc(-c2ccc3ncnc(Nc4ccc(F)c(Cl)c4)c3c2)cnc1Cl`, the growth in assay [1] was 28%; in [2] it was 26.9%; in [3], 0.347% (active); in [4], -0.609% (active); in assay [5], 14.8%; in assay [6], -20.8% (active). In addition, the growth is 17.2% in [7]; 10.3% in assay [8]; 8.06% (active) in assay [9]; -6.12% (active) in [10]; 15.6% in assay [11]; 42.3% in assay [12]. Moreover, the growth in [13] is -23.1% (active); in [14], -1.28% (active); in assay [15] it was -19% (active); in assay [16], 16.8%; in assay [17], 2.93% (active); in [18] it was -34.5% (active). In addition, the growth was -3.1% (active) in assay [19] and 14.5% in assay [20].

The values are drawn from PubChem BioAssay (NCI).
